# Columns and labels:
# Conditions in all cases: concentration: 1 μM, replicates: in singlicate; n = 1
# PAK3 = tested on: PAK3
# PAK4 = tested on: PAK4
# PAK6 = tested on: PAK6
# PAK7 = tested on: PAK7
# PCTK1 = tested on: T1, PCTK1
# T1 construct: gene CDK16
# PCTK2 = tested on: T2, PCTK2
# T2 construct: gene CDK17
# PCTK3 = tested on: T3, PCTK3
# T3 construct: gene CDK18
# PDGFRA = tested on: PDGFRA
# PDGFRB = tested on: PDGFRB
# PDPK1 = tested on: PDPK1
# PFTAIRE2 = tested on: PFTAIRE2
# PFTK1 = tested on: T4, PFTK1
# T4 construct: gene CDK14
# PHKG1 = tested on: PHKG1
# PHKG2 = tested on: PHKG2
# PIK3C2B = tested on: PIK3C2B
# PIK3C2G = tested on: PIK3C2G
# PIK3CA = tested on: PIK3CA
# PIK3CB = tested on: PIK3CB
# PIK3CD = tested on: PIK3CD
# PIK3CG = tested on: PIK3CG
# 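Further: KINOMEscan kinase panel screen.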
SMILES,%Inh (PAK3),%Inh (PAK4),%Inh (PAK6),%Inh (PAK7),%Inh (PCTK1),%Inh (PCTK2),%Inh (PCTK3),%Inh (PDGFRA),%Inh (PDGFRB),%Inh (PDPK1),%Inh (PFTAIRE2),%Inh (PFTK1),%Inh (PHKG1),%Inh (PHKG2),%Inh (PIK3C2B),%Inh (PIK3C2G),%Inh (PIK3CA),%Inh (PIK3CB),%Inh (PIK3CD),%Inh (PIK3CG)
COc1ccc(Nc2nccc(N3CCC(NC(=O)C(C)c4ccc(Cl)cc4)C3)n2)cc1 (stereo not drawn) [GSK1379735],71%,0%,0%,6%,0%,10%,9%,0%,34%,4%,0%,28%,4%,0%,0%,0%,0%,0%,0%,0%
CC(=O)c1c(C)c2cnc(Nc3ccn(C)n3)nc2n(C2CCCC2)c1=O,0%,0%,0%,0%,0%,0%,100%,0%,0%,0%,0%,0%,0%,2%,0%,0%,0%,0%,18%,61%
CC[C@@H]1CO[C@H](C(=O)Nc2ccccc2)CN1c1cc(-c2ccc3c(N)n[nH]c3c2)nc(NC)n1 [GSK2376236],0%,0%,3%,7%,3%,11%,0%,0%,20%,94.6%,23%,28%,0%,11%,0%,0%,0%,0%,0%,6%
CC(C)c1cc(-c2ccc3c(N)n[nH]c3c2)nc(N)n1 [GSK2250882],0%,0%,0%,6%,0%,9%,11%,0%,18%,74%,26%,4%,1%,5%,0%,0%,0%,0%,0%,5%
O=C1NC(=O)C(c2ccc(Cl)cc2)=C1Nc1ccc(O)cc1 [SB-340867],0%,0%,0%,0%,0%,4%,0%,0%,0%,17%,13%,0%,0%,0%,0%,0%,0%,0%,0%,17%
Cc1ccc(NC(=O)Nc2ccccc2)cc1-c1ccc(C(=O)Nc2ccncc2)cc1 [GSK1398471],11%,0%,0%,1%,4%,0%,21%,49%,100%,26%,25%,27%,0%,2%,27%,0%,29%,0%,0%,14%
O=C(Nc1n[nH]c2nc(-c3cccs3)c(Br)cc12)C1CC1 [SB-735297],0%,0%,3%,0%,28%,40%,6%,0%,43%,0%,18%,14%,0%,0%,0%,0%,0%,22%,0%,10%
Cc1cnc(N)c(/C=C/c2cncc(C(=O)NCCc3ccc(Cl)cc3Cl)c2)c1.Cl [GSK190937],0%,0%,0%,7%,1%,0%,0%,96.4%,98.8%,0%,0%,9%,0%,19%,0%,2%,0%,1%,0%,4%
Cc1ccc(-c2nc(Nc3ccncc3)c3ccccc3n2)s1 [GSK189015],6%,4%,8%,0%,7%,0%,30%,0%,22%,26%,22%,28%,9%,0%,0%,0%,0%,0%,0%,0%
COc1cccc(NC(=O)Nc2ccc(C)c(-c3ccc(C(=O)Nc4ccncc4)cc3)c2)c1 [GSK1398474],27%,0%,0%,26%,0%,11%,13%,48%,100%,27%,27%,0%,0%,17%,100%,0%,99.9%,0%,0%,99.9%
NS(=O)(=O)c1cccc(N/C=C2\C(=O)Nc3ccc(S(=O)(=O)Cc4c(Cl)cccc4Cl)cc32)c1 [GSK398099],0%,0%,5%,4%,6%,0%,21%,0%,20%,0%,26%,5%,0%,0%,4%,0%,16%,0%,0%,41%
O=C1NC(=O)C(c2ccc(Cl)cc2)=C1Nc1cccc(Cl)c1 [SB-317651],14%,18%,0%,0%,0%,15%,12%,9%,0%,0%,0%,1%,0%,0%,13%,0%,9%,96.7%,0%,38%
COc1ccc(CSc2nnc(-c3ccc4c(c3)CCO4)o2)cc1,0%,0%,0%,0%,0%,5%,0%,0%,0%,0%,0%,0%,0%,25%,0%,0%,0%,0%,0%,0%
Fc1ccc(-c2nc[nH]c2-c2ccncc2)cc1 [SB-217360],0%,13%,2%,0%,0%,0%,0%,0%,0%,0%,12%,0%,0%,3%,0%,0%,12%,0%,0%,0%
O=c1cc(N2CCOCC2)nc2n(Cc3ccccc3F)ccn12 [GSK2297428],24%,0%,0%,9%,0%,0%,0%,0%,8%,0%,0%,23%,0%,0%,2%,0%,6%,94.5%,32%,24%
Fc1ccc(-c2nc3n(c2-c2ccncc2)CCS3)cc1 [GI98581],42%,0%,0%,0%,12%,0%,20%,0%,16%,36%,11%,16%,0%,0%,92.7%,0%,91.9%,0%,0%,81%
Cc1nccc(-c2c(-c3ccc(F)cc3)ncn2CCCN2CCOCC2)n1.Cl [SB-282975],0%,0%,0%,0%,1%,3%,10%,0%,0%,29%,24%,2%,33%,89%,0%,22%,0%,20%,49%,0%
Cc1ccc(NC(=O)Nc2ccccc2F)cc1-c1ccc(C(=O)Nc2ccncc2)cc1 [GSK1398477],27%,0%,5%,11%,4%,12%,46%,50%,100%,19%,28%,25%,23%,4%,0%,0%,0%,0%,0%,0%
CCn1c(-c2c(N)noc2C)nc2cnccc21 [SB-737856],3%,0%,0%,0%,0%,0%,44%,0%,0%,2%,15%,33%,0%,0%,1%,0%,0%,100%,3%,0%
COc1ccc(Nc2nccc(N3CCC(NC(=O)C(C)c4ccc(Cl)cc4)CC3)n2)cc1 (stereo not drawn) [GSK1379812],47%,2%,0%,22%,100%,0%,15%,0%,27%,7%,8%,5%,0%,16%,15%,0%,21%,22%,0%,12%
Cc1c(Cn2c(C)c(C)n3c(=O)cc(N4CCOCC4)nc23)cccc1C(F)(F)F [GSK2328680],0%,19%,0%,0%,0%,0%,31%,0%,16%,0%,8%,10%,0%,0%,4%,0%,20%,99.1%,80%,4%
